Bioassay records: PubChem, National Center for Advancing Translational Sciences (NCATS)
Sampled rows, rich in hits. Any-hit rate of the full collection: about 4.6%.
USP2a inhib – inhibitors of human ubiquitin-specific protease USP2a; O75604; USP2a enzymatic assay, qHTS inhibition; Potency, µM (series often up to 38.3 µM), for inactives: top-dose activity change, negative = inhibition, most hits filed as inhibitors; hit rate 0.1% among 60,000; AID 927; further: nearly all actives have a fitted effect of over 60% in size
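20 nM USP2 core + cpd, 30 min RT; add 20 nM Ub-PLA2/20 uM NBD C6-HPC; read Ex460/Em535 at 0 h and 2.5 h. Normalized to NEM; qHTS curve fit/classification.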
Tau fil binding – binders of human tau filaments | P10636 | recombinant tau filaments, thioflavin S fluorescence, 15 h; filaments grown with octadecylsulfate alongside compound | Potency, µM (series often up to 57.1 µM), without a hit: at the highest dose activity change, negative = inhibition | hit rate 2% among 71,000 | AID 596;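 further: on the % scale 0 is the no-effect control and ±100 the full control effect; actives lower thioflavin S fluorescence by blocking filaments or displacing dye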
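His-tagged recombinant human tau (exons 2, 3 and 10 included), 1 uM, was induced to fibrillize by 30 uM sodium octadecylsulfate with compound present. After 15 h at 37 C, thioflavine S fluorescence (ex 450, em 510 nm) was read.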
ALOX15 inhib – 15-hLO (ALOX15) enzyme inhibition; P16050; hit rate 1.4% among 74,000; AID 887; purified 15hLO-1, xylenol orange hydroperoxide absorbance; Potency, µM (titrated, usually from 57.1 µM), for the others: top-dose activity change, negative = inhibition, most hits filed as inhibitors; further: on the % scale 0 is the no-effect control and ±100 the full control effect; nearly all actives have a fitted effect of over 55% in size
Target sequence (P16050 whole entry, looked up): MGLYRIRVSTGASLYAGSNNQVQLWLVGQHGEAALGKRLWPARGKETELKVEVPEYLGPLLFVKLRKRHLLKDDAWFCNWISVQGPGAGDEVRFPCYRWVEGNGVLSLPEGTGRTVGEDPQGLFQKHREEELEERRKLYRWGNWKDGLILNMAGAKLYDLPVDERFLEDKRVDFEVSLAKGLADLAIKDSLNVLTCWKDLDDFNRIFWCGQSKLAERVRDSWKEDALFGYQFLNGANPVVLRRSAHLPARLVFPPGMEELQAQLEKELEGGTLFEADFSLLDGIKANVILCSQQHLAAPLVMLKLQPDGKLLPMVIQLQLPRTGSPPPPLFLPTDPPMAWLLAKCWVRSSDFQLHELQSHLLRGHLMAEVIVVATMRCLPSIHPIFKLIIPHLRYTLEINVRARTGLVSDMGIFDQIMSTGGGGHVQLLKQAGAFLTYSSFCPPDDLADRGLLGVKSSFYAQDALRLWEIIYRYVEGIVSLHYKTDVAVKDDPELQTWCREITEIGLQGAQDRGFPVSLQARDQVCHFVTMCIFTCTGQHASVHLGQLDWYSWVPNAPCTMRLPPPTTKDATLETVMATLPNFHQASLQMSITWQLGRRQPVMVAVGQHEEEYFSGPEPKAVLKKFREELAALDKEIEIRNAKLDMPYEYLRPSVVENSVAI
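Compounds were preincubated 15 min at room temperature with 40 nM purified human enzyme (25 mM Hepes pH 7.5, 0.01% Triton X-100); 50 uM arachidonic acid reacted 6 min. Fe-xylenol orange detection, 30 min, absorbance ratio 573/405 nm.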
PK Bst – alters activity of Bacillus stearothermophilus pyruvate kinase. purified pyruvate kinase, luminescence ATP production; ribose 5-phosphate activator present at AC10. Potency, µM. hit rate 1.2% among 51,000; in the data active means potency below about 11 µM; inconclusive means mostly about 12 µM to 25 µM;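 the screen sought inhibitors and activators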;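 further: scaled between full activation by ribose 5 phosphate and full inhibition by luteolin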
GBA mod – modulators of human glucocerebrosidase. Potency, µM. P04062. purified enzyme, resorufin glucoside fluorescence (screen aimed at inhibitors), 20 min. hit rate 1.1% among 48,000; in the data active means potency below about 15 µM; inconclusive means mostly about 16 µM to 33 µM;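 further: the screen sought inhibitors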
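Compounds titrated against 0.2 nM normal enzyme, 30 uM resorufin beta-D-glucopyranoside substrate, citrate/phosphate buffer with taurocholate and tween-20, pH 5.9. Reaction ran 20 min at room temperature; fluorescence (Ex 548/Em 600) gave AC50.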
Hsp90 Hop PPI – changes Hsp90-Hop TPR2A binding signal, up or down | AlphaScreen TPR2A-His6 binding biotin-Hsp90 C-terminal peptide | Potency, µM (highest dose often 57 µM), for inactives: at the highest dose activity change, negative = inhibition | hit rate 0.44% among 71,000; active means well fitted curve in either direction with a large enough effect; inconclusive means small, poorly fitted or top-dose-only effect, or another doubt; further: on the % scale 0 is the no-effect control and ±100 the full control effect
An asterisk follows results filed as active; i = inactive; ? = inconclusive; nt = no result given; ! = not confirmed by another sample; [ ] = dose if it differs, or a comment. Unless noted, the call rests on the fitted dose curve; in most records, active means well fitted curve in the direction sought with a large enough effect; inconclusive means small, poorly fitted or top-dose-only effect, or another doubt; inactive means no such curve, though single readings can be large; an effect the other way counts as inactive or inconclusive. Potency means the concentration at half of the fitted maximal effect.

SMILES | USP2a inhib | Tau fil binding | ALOX15 inhib | PK Bst | GBA mod | Hsp90 Hop PPI
Nc1c(O)cccc1C(=O)C[C@@H](N)C(=O)O | -6%[17.1 µM] | 4%[25.6 µM] | -11%[25.6 µM] | nt | nt | -3%[26 µM]
O=C(C1CC(c2ccccc2O)=NO1)N1CCCC1 (stereo unspecified) | 5% | 41% | 20µM* | >57 | >77 | ?
O=CNC1CCCc2c1[nH]c1ccc(Cl)cc21 (stereo unspecified) | -3% | -5% | ? | nt | nt | -4%
C=CCOc1ccc(C2C(C(=O)c3ccco3)=C(O)C(=O)N2CCCN(CC)CC)cc1 (stereo unspecified) | 10% | -2% | -3% | >57 | >77 | -1%
O=C(CN1CCN(c2ncc(C(F)(F)F)cc2Cl)CC1)NC(=O)NCc1ccccc1 | 10% | 7% | 10% | >57 | >77 | 1%
Cn1c(-c2cccc(Br)c2)cnc1NCc1cccnc1 | nt | 13% | 16% | >57 | >77 | -11%
c1cnc2c(SCc3ccc(-c4nnco4)cc3)cccc2c1 | -5% | 271% | 0% | 2.4* | >77 | -7%
O=C(CN1CCOc2ccccc21)NC1CCN(Cc2ccccc2)CC1 | nt | 13µM* | -6% | nt | nt | -15%
OCc1nnn(-c2cccc(C(F)(F)F)c2)c1CO | 4% | 11% | 6% | >57 | >77 | 0%
CNc1ccc(O)cc1 | nt | 20µM* | ? | nt | nt | -6%
CC1CC2(CC(C)(C(=O)CSc3nc4ccccc4s3)OC2=O)C(=O)O1 (stereo unspecified) | 14% | 0% | -1% | i | nt | -5%
Cc1cccn2c(=O)c(C=Nc3ccccc3)c(NCc3ccco3)nc12 | 19% | -25% | 2% | >57 | nt | 4%
CCOc1ccc(C2/C(=C(/O)c3ccc(F)cc3)C(=O)C(=O)N2CCCN(C)C)cc1 (stereo unspecified) | nt | nt | nt | >26 | nt | nt
Cc1ccc(C(=O)Cn2c(NCCO)nc3ccccc32)cc1 | 8% | 6% | 10% | >57 | 14* | -3%
Cn1c(=O)cc(OCC(=O)NCCCN2CCN(Cc3ccccc3)CC2)c2ccccc21 | nt | 9% | 0% | nt | nt | -6%
CC(=O)N(C)c1nc(-c2ccc(Cl)cc2)cs1 | -1% | 2% | 4% | >57 | >77 | 5%
COc1ccccc1-c1nc(NC2CC2)c2ccccc2n1 | 101% | 16µM* | -17% | nt | nt | -5%
COc1ccccc1-c1nc(NCc2cnc(C)cn2)c2ccccc2n1 | 0% | ? | 16µM* | nt | nt | ?
Cc1occc1-c1nnc(SCC(=O)c2ccc(Cl)cc2)n1C | 11% | -1% | -5% | >57 | >77 | -2%
COc1ccc(Cn2c3nc4ccccc4nc3c3c(=O)n(Cc4ccco4)c(C)nc32)cc1 | 40% | ? | -28% | >57 | >77 | -5%
Cc1ccc(-c2noc(CN3CCN(c4ccccc4F)CC3)n2)cc1 | nt | -11% | -2% | nt | nt | -1%[2.3 µM]
Oc1ccc(/C=C/c2cc(O)cc(O)c2)cc1 | nt | 2% | -18%[25.6 µM] | 3.7* | nt | -2%
COC(=O)C1=C(C)N=c2s/c(=C/c3ccoc3)c(=O)n2C1c1ccccc1 (stereo unspecified) | 44% | -11% | ? | >57 | >77 | -23%
O=C1C(SCCO)=C(SCCO)C(=O)c2ccccc21 | 0% | 5µM*! | -18%[25.6 µM] | nt | nt | ?
COc1cccc(CC(NC(C)=O)C(=O)NC2CCN(c3nc(C)cc(C)c3C#N)CC2)c1 (stereo unspecified) | 23% | 12% | 2% | >57 | >77 | -4%
SMILES | USP2a inhib | Tau fil binding | ALOX15 inhib | PK Bst | GBA mod | Hsp90 Hop PPI
COC(=O)c1ccc(CSc2nc3c(c(=O)n2-c2ccc(Br)cc2)SCC3)o1 | 42% | -6% | -6% | >57 | 4.9* | -7%
CCCCCSc1nnc(-c2cc(Br)ccc2N)c(=O)[nH]1 | 1% | 10µM* | -8% | >57 | i | -4%
c1ccc(-c2noc(-c3cccc4ccccc34)n2)nc1 | 14% | 26% | -2% | 9.6* | >77 | -7%
Cc1cc(C(=O)O)ccc1-n1c(C)ccc1C | -13% | -6% | ? | >57 | >77 | -6%
COc1cccc(-c2nc(NC3CC3)c3ccccc3n2)c1 | 52% | 56% | 25µM* | nt | nt | ?
CC(=O)Nc1ccc(OC[C@@H](O)CNC(C)C)cc1 | -4%[17.1 µM] | 40µM*! | ? | nt | nt | -4%
COc1ccccc1-c1nnc(SCC(=O)Nc2c(Cl)cccc2Cl)o1 | 5% | 5% | 9% | ? | >77 | 1%
CCC[C@@H]1C[C@@]1(CCC)[C@@H](NP(=O)(c1ccccc1)c1ccccc1)c1ccc(C(=O)OC)cc1 | nt | -19% | -2% | nt | nt | 0%
CCOC(=O)N1CCN(C(=O)Nc2ccc(Cl)cc2)CC1 | 6% | -12% | -2% | >57 | >77 | -4%
COC(=O)c1cc(NCc2cccs2)ccc1N1CCOCC1 | 1% | -13% | 20µM* | >57 | >77 | -3%
N#CCSc1nc2c(sc(=S)n2Cc2ccco2)c(=O)n1-c1ccc(F)cc1 | 30% | 8% | -14% | >57 | 6* | -11%
CCCCN(C)c1nc(-c2ccco2)c2c(c1C#N)CC(C)(C)OC2 | nt | -26% | ? | nt | nt | 25µM*
O=C1c2ccccc2C(=O)C12Cc1ccccc1N1CCN(c3ccccc3)CC12 (stereo unspecified) | 21% | 10µM* | 5% | >57 | >77 | -9%
CCNc1ncc2nc(CCc3ccccc3)c(=O)n(C)c2n1 | 74% | 418% | 25µM* | nt | nt | 9%
COc1ccc(Nc2ccnc3ccccc23)cc1 | 18% | 7.9µM* | -3% | i | ? | -2%
Cc1noc(C)c1-c1nc(Nc2ccc(F)cc2)c2ccccc2n1 | 58% | -16% | 16µM* | nt | nt | 1%
COc1cccc(NC2CC(=O)N(CCc3ccccc3)C2=O)c1 (stereo unspecified) | 10% | -6% | 5% | >57 | >77 | 3%
Cc1oc(/N=C/c2cccc3ccccc23)c(C#N)c1C | 8%[7.66 µM] | 0.79µM* | ? | nt | nt | -9%[11 µM]
Cc1cccc(C)c1-n1nnnc1SCSc1nnnn1-c1c(C)cccc1C | 0% | 6% | -5% | 3.5* | >77 | -3%
Cc1ccc(S(=O)(=O)N2CCCCC2)cc1C(=O)c1nccn1C | -2% | 7% | 8% | >57 | 10* | -2%
Cc1cnc(CNc2nc(-c3ccccc3C)nc3ccccc23)cn1 | 95% | 0% | -21% | nt | nt | -1%
COC(=O)c1ccc(C(=O)OC)c(N)c1 | -3% | 5% | 7% | >57 | >77 | 3%
Cc1ccc2cc(-c3noc(C4CCCCC4)n3)c(=O)[nH]c2c1 | nt | 39% | 6% | nt | nt | 3%
COCc1nnc(NC(=O)c2cccs2)s1 | 3% | 0% | 10% | >57 | ? | -2%
Oc1ccc(/C=C\c2cc(O)cc(O)c2)cc1 | ? | 32µM*! | ? | nt | nt | -9%
CC1=C(/C=C/C(C)=C/C=C/C(C)=C/CO)C(C)(C)CCC1 | 58% | 32µM* | ? | nt | nt | -1%
CC(C)CNC1=CC(=O)CC(c2ccco2)C1 (stereo unspecified) | 25% | -23% | 10µM* | nt | nt | -5%
